Shown are actives, neighbours in structure and some others; about 10% of the full set was active somewhere.
NPR1 antag: blocks ANP-stimulated signaling of human Npr1 receptor; HEK293 hNpr1 GloSensor cGMP, ANP-stimulated luminescence; Potency, µM (highest dose often 46.3 µM), actives largely listed as inhibitors; hit rate 1.6% among 76,000; P16066; calls by dose curve; note: nearly all actives have a fitted effect of over 60% in size
Target sequence (P16066 whole entry, looked up): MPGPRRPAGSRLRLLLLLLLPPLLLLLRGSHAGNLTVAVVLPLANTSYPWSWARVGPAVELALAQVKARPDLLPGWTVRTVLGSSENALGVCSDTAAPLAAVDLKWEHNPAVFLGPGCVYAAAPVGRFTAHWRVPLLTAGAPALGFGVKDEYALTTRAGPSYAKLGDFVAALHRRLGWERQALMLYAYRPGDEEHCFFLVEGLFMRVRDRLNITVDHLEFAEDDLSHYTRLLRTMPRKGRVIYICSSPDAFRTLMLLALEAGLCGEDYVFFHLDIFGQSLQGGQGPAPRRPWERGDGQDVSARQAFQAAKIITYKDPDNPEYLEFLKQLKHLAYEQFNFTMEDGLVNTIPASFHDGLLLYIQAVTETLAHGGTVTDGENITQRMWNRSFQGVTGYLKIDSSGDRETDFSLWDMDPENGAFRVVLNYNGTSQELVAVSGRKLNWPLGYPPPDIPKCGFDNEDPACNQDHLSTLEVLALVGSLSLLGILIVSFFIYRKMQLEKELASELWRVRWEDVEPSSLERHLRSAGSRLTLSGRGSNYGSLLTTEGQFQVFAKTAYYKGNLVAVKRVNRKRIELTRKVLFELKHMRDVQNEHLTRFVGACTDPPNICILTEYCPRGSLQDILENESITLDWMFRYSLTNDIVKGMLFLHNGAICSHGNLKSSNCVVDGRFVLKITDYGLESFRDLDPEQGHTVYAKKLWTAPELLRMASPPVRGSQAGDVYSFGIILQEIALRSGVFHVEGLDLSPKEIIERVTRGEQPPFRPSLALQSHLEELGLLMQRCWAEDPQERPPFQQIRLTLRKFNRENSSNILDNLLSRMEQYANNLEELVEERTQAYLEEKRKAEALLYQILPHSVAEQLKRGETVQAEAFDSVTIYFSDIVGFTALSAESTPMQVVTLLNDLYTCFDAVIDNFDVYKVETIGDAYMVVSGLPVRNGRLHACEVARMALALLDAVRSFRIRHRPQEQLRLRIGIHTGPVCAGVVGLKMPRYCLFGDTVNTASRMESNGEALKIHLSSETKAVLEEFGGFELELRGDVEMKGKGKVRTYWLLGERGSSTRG
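Compound pre-incubated 30 min at room temperature on GloSensor-loaded HEK293 cells stably carrying hNpr1 and the pGS-40F cGMP biosensor. Stimulation uses hNppA at 0.1 nM final; luminescence is taken at baseline and 20 min post-agonist.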
FLuc inh: blocks purified firefly luciferase enzyme activity | P08659 | purified P. pyralis luciferase, luminescence, biochemical | Potency, µM (top dose mostly 115 µM), actives largely listed as inhibitors | hit rate 2.5% among 76,000 | AID 1347043; note: nearly all actives have a fitted effect of over 65% in size
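Luminescence read by CCD imager after adding enzyme (10nM final) to wells holding compound, titrated in qHTS. Substrates 10uM each D-luciferin and ATP; buffer 50mM Tris acetate pH 7.5, 10mM Mg acetate, Tween-20, BSA.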
GPT2 inh: inhibitors of human GPT2 alanine aminotransferase. Potency, µM (titrated, usually from 57.7 µM), actives largely listed as inhibitors. Recombinant GPT2, coupled pyruvate oxidase/HRP Amplex Red fluorescence. Q8TD30. hit rate 0.25% among 100,000; note: nearly all actives have a fitted effect of over 60% in size
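Fluorescence read-out: pyruvate from GPT2 turnover coupled to pyruvate oxidase, HRP and Amplex Red (0.2mM ThPP, 0.2U/mL PO and HRP, 50uM Amplex final). Substrates 250uM a-KG, 2mM L-alanine; enzyme 10ng/uL; 30 min RT.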
HEK cytotox: cytotoxic compounds in HEK 293 cells; HEK 293 viability, ATP luminescence (CellTiter-Glo), 48-72 h; Potency, µM (top dose mostly 115 µM), most hits filed as inhibitors; hit rate 6.6% among 94,000; note: nearly all actives have a fitted effect of over 60% in size
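Luminescence from cellular ATP, measured with CellTiter-Glo, indicates HEK 293 viability. Cells plated at 250 cells/well are treated with compound for 48 or 72 hr at 37 degree Celsius before reagent addition.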
NIH3T3 tox: NIH 3T3 cell cytotoxicity; NIH 3T3 viability, CellTiter-Glo ATP luminescence, 48-72 h; Potency, µM (series often up to 96.7 µM), most hits filed as inhibitors; hit rate 4.3% among 94,000; AID 1345082; note: nearly all actives have a fitted effect of over 55% in size
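Cells were seeded at 400 per well, treated with pin-transferred compound, and kept 48 or 72 hr at 37 °C before CellTiter-Glo addition and luminescence imaging of cellular ATP.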
Of the large screens only hits and unclear results are named; the others gave an inactive call. Unless noted, calls come from the whole dose curve; as a rule, active = well fitted curve in the direction sought with a large enough effect; inconclusive = small, poorly fitted or top-dose-only effect, or another doubt; inactive = no such curve, though single readings can be large; an effect the other way counts as inactive or inconclusive.

Cc1cc(Cl)ccc1NC(=O)CCn1ccn2nc3c(c2c1=O)CCCC3	HEK cytotox inconclusive, NIH3T3 tox inconclusive
CN(C)C[C@@H]1CN(c2ncccn2)C[C@H]1NC(=O)c1cc2ccccc2[nH]1	none
O=C(NC1CC1)C1CCCN(Cc2cccc(-c3cccs3)c2)C1 (stereo not given)	HEK cytotox 39.8µM, NIH3T3 tox inconclusive (no result: NPR1 antag, FLuc inh)
OCc1cccc(-c2ccc3ncc(Nc4cccc(C(F)(F)F)c4)n3n2)c1	GPT2 inh inconclusive, HEK cytotox inconclusive, NIH3T3 tox 50µM
COc1ccc(CCN2Cc3cc(NC(=O)c4ccc(OC)cc4)ccc3OC(C)C2=O)cc1 (stereo not given)	HEK cytotox 89µM
COc1cccc(CNC(=O)N2CCC(c3cc(-c4cccc(OC)c4)n[nH]3)CC2)c1	NPR1 antag inconclusive, HEK cytotox inconclusive, NIH3T3 tox inconclusive
COc1ccc(-c2nnc(C[C@@H]3C[C@@H](C(C)C)[C@H](CN4CCN(CCO)CC4)C=C3C)o2)cc1	HEK cytotox 45µM, NIH3T3 tox inconclusive
COc1ccc(C2(C(=O)NCCn3c(C)cnc3-c3cccnc3)CC2)cc1	none
CN(C)c1cccc(C(=O)NCC2CCN(c3cc(-c4ccccc4)[nH]n3)CC2)c1	FLuc inh 16µM, GPT2 inh inconclusive, HEK cytotox inconclusive, NIH3T3 tox inconclusive
COc1ccc(-c2c(C(=O)NC3CCCCCC3)nc3sccn23)cc1	HEK cytotox 45µM (no result: NPR1 antag, FLuc inh)
O=C(C1CCCN(Cc2cccc(-c3cccs3)c2)C1)N1CCN(Cc2ccccc2)CC1 (stereo not given)	HEK cytotox inconclusive, NIH3T3 tox 35µM (no result: NPR1 antag, FLuc inh)
Cc1cc2cc(-c3c(C)noc3C)nc(N(C)C)c2o1	GPT2 inh inconclusive, HEK cytotox 100µM, NIH3T3 tox inconclusive
COc1ccc(S(=O)(=O)NC[C@@H]2C=C(C)[C@H](CC(=O)N3CCN(c4ccccn4)CC3)C[C@H]2C(C)C)cc1	HEK cytotox inconclusive, NIH3T3 tox 8.9µM
c1ccc(CN2CCNc3cnc(Nc4ccc(N5CCOCC5)cc4)cc3C2)cc1	NPR1 antag inconclusive, FLuc inh inconclusive, GPT2 inh inconclusive, HEK cytotox 71µM, NIH3T3 tox 40µM
CC(=O)N1CCCN(c2ncnc3c2CN(C2CCCCC2)C(=O)CN3C)CC1	none (no result: NPR1 antag, FLuc inh)
CCCCCC(=O)Nc1nc2c(s1)C[C@@H]1[C@](C)(CO)[C@H](O)CC[C@@]1(C)[C@@H]2CC(=O)N(C)Cc1ccccc1	HEK cytotox 28µM, NIH3T3 tox 50µM
COc1ccccc1-c1ccc(CN2CCC(NC(=O)c3ccc(Cl)cc3)C2)cc1 (stereo not given)	HEK cytotox 25.1µM, NIH3T3 tox 14.1µM (no result: NPR1 antag, FLuc inh, GPT2 inh)
O=C1CC2(CCN(Cc3cccc4ccccc34)CC2)Oc2cc(Cl)ccc21	HEK cytotox inconclusive, NIH3T3 tox inconclusive
O=C(CN1C(=O)NC(c2ccc(Cl)cc2)C2=C1COC2=O)NCc1ccccc1Cl (stereo not given)	HEK cytotox 35µM, NIH3T3 tox inconclusive
O=C(C1CCCN1c1nc2ncccc2o1)N1CCCC1 (stereo not given)	none
CC(C)CNC(=O)c1ccnc(-c2nnc3ccc(Nc4ccccc4)nn23)c1	HEK cytotox inconclusive, NIH3T3 tox inconclusive
O=c1cc(-c2ccccn2)oc2c(Nc3ccccc3)nccc12	HEK cytotox inconclusive, NIH3T3 tox inconclusive
COc1ccccc1NC(=O)NC[C@H]1O[C@H](Cc2cc(C(C)(C)C)on2)CC[C@@H]1O	GPT2 inh inconclusive, HEK cytotox inconclusive
OC(c1nc(Nc2ccc(Cl)c(C(F)(F)F)c2)n[nH]1)C1CC1 (stereo not given)	NPR1 antag inconclusive, FLuc inh inconclusive, HEK cytotox 56.2µM, NIH3T3 tox 50.1µM
Cc1ccc(-c2cccc(CN3CCCC(NC(=O)C4CC4)C3)c2)cc1Cl (stereo not given)	HEK cytotox 35µM, NIH3T3 tox inconclusive (no result: NPR1 antag, FLuc inh)
Cc1nnc2ccc(N3CCOCC3)nn12	none
c1ccc(CN2CC(CNc3cccnc3)C3(C2)CN(c2ccccc2)C3)cc1 (stereo not given)	HEK cytotox inconclusive, NIH3T3 tox 50µM
COCc1c(C(=O)N2C[C@@H](CO)[C@H](c3ccncc3)C2)noc1C	none
CC(=O)NC1(C)CCN(Cc2ccccc2-c2ccc3ccccc3c2)C1 (stereo not given)	HEK cytotox inconclusive, NIH3T3 tox 79µM
Cc1cccc(NC(=O)N2CCC(Cc3nc(-c4ccccc4)n[nH]3)CC2)c1	none
COCCCNC(=O)c1cn2cc(-c3cccc(C#N)c3)sc2n1	HEK cytotox inconclusive, NIH3T3 tox 44.7µM (no result: NPR1 antag, FLuc inh)
O=C(CN1C(=O)NC(c2ccc(Cl)cc2)C2=C1COC2=O)Nc1cccc(Br)c1 (stereo not given)	NPR1 antag inconclusive, FLuc inh inconclusive, HEK cytotox 20µM, NIH3T3 tox inconclusive
CC(C)Cc1ccc(S(=O)(=O)N(C)CC2CCOC2)cc1 (stereo not given)	NPR1 antag inconclusive, GPT2 inh inconclusive, HEK cytotox inconclusive
COc1cc([C@@H]2c3cc4c(cc3[C@H](O)[C@@H](CO)[C@@H]2C(=O)N2CCCCC2)OCO4)cc(OC)c1OC	HEK cytotox inconclusive, NIH3T3 tox inconclusive
O=C(O)C1=NC(C(=O)O)CC(C=CN2c3cc(O)c(OC4OC(CO)C(O)C(O)C4O)cc3CC2C(=O)O)=C1 (stereo not given)	none (no result: NPR1 antag, FLuc inh, HEK cytotox, NIH3T3 tox)
Clc1cccc(-c2cnc3n2C[C@H](CNCc2ccccc2)OC3)c1	HEK cytotox inconclusive, NIH3T3 tox 79µM
O=C(NCC(F)(F)F)C1CCCCN1Cc1ccc(-c2ccsc2)cc1 (stereo not given)	HEK cytotox inconclusive (no result: NPR1 antag, FLuc inh)
COc1ccccc1C(=O)N1CCN(c2nccc(Nc3ccccc3Cl)n2)CC1	HEK cytotox inconclusive, NIH3T3 tox 28µM (no result: NPR1 antag, FLuc inh)
Cc1ccc(-c2cc(C(=O)N3CCN(Cc4ccccc4)CC3)c3cnn(C)c3n2)c(C)c1	HEK cytotox inconclusive, NIH3T3 tox inconclusive (no result: NPR1 antag, FLuc inh)
O=C(c1cccc(Cl)c1)N1CCC2(C1)NC(=O)N(Cc1ccc(Cl)cc1)C2=O (stereo not given)	NPR1 antag inconclusive, HEK cytotox inconclusive, NIH3T3 tox 40µM
COc1ccc(-c2ccc(C(=O)N3CCCC3)cc2)nn1	HEK cytotox 25.1µM, NIH3T3 tox 17.8µM (no result: NPR1 antag, FLuc inh, GPT2 inh)
CCNc1ncc(CN2CCN(c3ccncc3)CC2)cn1	none
Fc1ccccc1OCC1CCCN(c2nccc(-c3cccnc3)n2)C1 (stereo not given)	GPT2 inh inconclusive, HEK cytotox inconclusive, NIH3T3 tox 79.4µM
COc1ccc(-n2nc(C3CCN(Cc4cccn4C)CC3)[nH]c2=O)cc1	HEK cytotox 40µM, NIH3T3 tox inconclusive
O=C(NC1CCCC1)c1cccc2c1CCN2S(=O)(=O)c1ccccc1F	NPR1 antag inconclusive, HEK cytotox inconclusive, NIH3T3 tox 35µM
COc1ccc(-c2cc(N3CCCN(C(=O)c4ccc(OC)cc4OC)CC3)n[nH]2)cc1	NPR1 antag inconclusive, GPT2 inh inconclusive, HEK cytotox 40µM, NIH3T3 tox inconclusive
CC(C)C(=O)Nc1cc(C2CC2)nn1-c1ccccc1	NIH3T3 tox inconclusive (no result: NPR1 antag, FLuc inh)
CN(C)C(=O)c1nc(-c2ccc(Cl)cc2)c2ccccn12	FLuc inh inconclusive, HEK cytotox 100µM, NIH3T3 tox inconclusive
CN1CCN(c2ccc3ncc(Nc4cccc(C(F)(F)F)c4)n3n2)CC1	GPT2 inh inconclusive, HEK cytotox 100µM, NIH3T3 tox inconclusive

Assay outcomes: PubChem BioAssay, National Center for Advancing Translational Sciences (NCATS)
